Source: the supplement of paper PMC11417369
Over roughly 25,000 sequences, “ln(normalized median fluorescence intensity)” has its median near 7.1; the highest 2% begin near 10. The sample holds the highest values, similar sequences and a random draw of the others, so the mix is not that of the screen.

Test system: PfSIP2 AP2 domain 1 (GST-tagged)
Test: gcPBM binding intensity (ln(normalized median fluorescence intensity)); higher = stronger DNA binding
How it was run: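 The binding buffer was 1× PBS containing 1% milk, 0.2 mg/ml BSA, 0.5% salmon testes DNA and 0.03% Triton X-100. In it, GST-tagged P. falciparum DNA-binding domains expressed in E. coli were applied for 1 h to an Agilent 4 × 180k array of primer-extended double-stranded 36-bp intergenic genomic probes plus negative controls. Binding intensity, read with Alexa488 anti-GST antibody and a 488 nm scan, is the highest Masliner-normalised natural-log median intensity across replicate spots of either probe orientation.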

Going from “ATTTTTATGTTGAAAAGTACTTGAATCCCATGTAAC [XGTACX_site4453]” to “ATATATATATATATAACACACGTGTATTTATCTGTA [CACACA_site5922]”, the “gcPBM binding intensity (ln)” value rises from 7.09 to 9.33.

First: AACACACACATATATATATATATATATATATATATA [GTGCAC_negctrl_site573]
Second: TAATTAATTTACATTTTAATTTTATACAAAATTTAT [CACACA_negctrl_site830]
The “gcPBM binding intensity (ln)” value of the first is higher: 9.64 for the first, 6.7 for the second.

First: TTCCTGTTAATTACAACACACAATTTTTATTTTATG [CACACA_site779]
Second: ATTGTGGCAATATATTGTACATGTAATATAAATATA [XGTACX_site5415]
The “gcPBM binding intensity (ln)” value of the first is higher: 7.16 for the first, 7.06 for the second.

Compared with “TTCTTTTTTTTTAAAACAAACAAACAAACAAACAAA [CACACA_negctrl_site832]”, “TTCTTTTTAATGTCGGTGCAACTCCATAAAAACAAA [GTGCAC_site9488]” is higher in “gcPBM binding intensity (ln)” value: 7.06 for the first, 10.8 for the second.

Going from “CCATATTTAATAAAATGTACTCATTCTTTTATTTTA [XGTACX_site7802]” to “ATATATTTTATATAGTGTACTTTAATTTTTTTTTTT [XGTACX_site5550]”, the “gcPBM binding intensity (ln)” value falls from 7.11 to 6.83.

Compared with “AGTTATTTTTATATTTCACACACATATACTTTTACA [CACACA_site9357]”, “TAGCTGTTCAAAAAATGTACATATATAATATATATA [XGTACX_site5842]” is higher in “gcPBM binding intensity (ln)” value: 7.21 for the first, 7.49 for the second.

Compared with “ACACATAATATAAAGGTGCTATATTGTATTCATTTT [GTGCAC_site9457]”, ATTTTCATGATAAAGGTGCAATTATTTTTATAAGAA is higher in “gcPBM binding intensity (ln)” value: 8.36 for the first, 10.8 for the second.

First: AAACCCTATTCAATGCAATAATTTTATAATTTTTTT [TGCATGCA_negctrl_site434]
Second: GTATTCATGCTAAAGGTGCAATAATTTTTATAATAA [GTGCAC_site9603]
The “gcPBM binding intensity (ln)” value of the first is lower: 6.91 for the first, 10.9 for the second.

Compared with AATAAATTCATGATAGTGCAAAAATTATTTTTGTTA, “TATAATTTATTAAGGGGTACATATATTTCATGATAA [XGTACX_site5141]” is lower in “gcPBM binding intensity (ln)” value: 8.49 for the first, 7.19 for the second.

Compared with “AATCAAAATTAATTAACACACAATTTTAATATTCTT [CACACA_site2063]”, “ATATATTTTTTTTAGCGTACATGCAAAAAAAAAAAA [XGTACX_site4590]” is higher in “gcPBM binding intensity (ln)” value: 6.79 for the first, 7.26 for the second.

Compared with “TACGTTATGTTGAATAGTACAATTTGGTGAACAGGT [XGTACX_site1729]”, “GTAGTGGTTGAATATACACACATATATAAATAAATA [CACACA_site7282]” is lower in “gcPBM binding intensity (ln)” value: 7.51 for the first, 7 for the second.

Going from TTTTTTTTTTTTTTGGTGCGTTTATATATAAATATA to “TTTTATAAACAGAGGGGTACGGGAAAAAAAAAAAAA [XGTACX_site1480]”, the “gcPBM binding intensity (ln)” value falls from 8.81 to 7.11.

First: TTTTTTTTTTTGTGGGTGCGTTTATAAAAACAGGAA
Second: TAATACCATTGTCATGCATGCACATTATTACTCTAA [TGCATGCA_site160]
The “gcPBM binding intensity (ln)” value of the first is higher: 11.1 for the first, 7.38 for the second.

Going from “CCTAAAGTGTAAAATTCACACACATATATATATATA [CACACA_site8385]” to “ATATATTTTAGGAGAGTGCATTTAATATTATTTAAT [GTGCAC_site9444]”, the “gcPBM binding intensity (ln)” value rises from 8.94 to 8.99.

Compared with ATTTTTTTCTTAGGAGTGCACTTATATTTATTTTAT, TTTTATATTTTAAGAGTGCATTTTATATCTTTTTCT is lower in “gcPBM binding intensity (ln)” value: 11.2 for the first, 8.74 for the second.

First: TATATATAATATACATGTACAAATGTATTTAAAAAT [XGTACX_site6090]
Second: AGGTATATATTACAAGTGCACTGTAAAATTAAAATT
The “gcPBM binding intensity (ln)” value of the first is lower: 7.07 for the first, 10.7 for the second.

Going from “TGCATAATTAAAAATGGTACACTGTATTTATAATAT [XGTACX_site1575]” to TAAAAAATTAATAAAGTGCATAAATATTACAATATT, the “gcPBM binding intensity (ln)” value rises from 7.13 to 8.14.

First: TCTTATGAATATCCCCGTACACATATATTTCTTATA [XGTACX_site6877]
Second: TATAAATTTTGTTTAGCACACACACCGACATACATA [CACACA_site9033]
The “gcPBM binding intensity (ln)” value of the first is lower: 7.22 for the first, 7.28 for the second.

Compared with “AAACAAAAAAGAAACACACACTAATTAAATTTTCTT [CACACA_site4746]”, “AATATTTGTTAAAGAGGTACACCATTTGGTAGGGAA [XGTACX_site2165]” is higher in “gcPBM binding intensity (ln)” value: 6.74 for the first, 7.06 for the second.

Going from “ATTTTTTTTTTTTTTTTAAGACAAACTCTTAATTTA [CACACA_negctrl_site1389]” to “TATGAAGTACACAATACACACTAATTATATATAAAT [CACACA_site5444]”, the “gcPBM binding intensity (ln)” value rises from 6.78 to 6.91.

Going from “TATATGAAGTACACAATACACACTAATTATATATAA [CACACA_site2608]” to “TATGAAGTGCACAATACACACTAATTCTATATAAAT [CACACA_site7269]”, the “gcPBM binding intensity (ln)” value rises from 7.12 to 11.2.

Compared with “CATACATACAGATATACACACATATATAATAATATA [CACACA_site5477]”, “AGGTGCTTAATATATACACACATACAGATATATATA [CACACA_site5552]” is higher in “gcPBM binding intensity (ln)” value: 7.14 for the first, 7.6 for the second.

Compared with AAATGAATATTCATAGTGCAATATATAAATGAAAAT, “ATAATAAAAATAAGAGAATAAAAATGCAATTTAATG [CACACA_negctrl_site878]” is lower in “gcPBM binding intensity (ln)” value: 7.94 for the first, 6.81 for the second.

Compared with “AGAATAATAAAATGGGTGCAATAGTTTTTTTTTTTT [GTGCAC_site9823]”, “GAGAAATTTATACATACACACATATATATATTATAT [CACACA_site4038]” is lower in “gcPBM binding intensity (ln)” value: 10.4 for the first, 7.16 for the second.

First: ATATATATATATGTATGTATATATATATGTTTGATT [XGTACX_negctrl_site62]
Second: TTACGAATTACATATTGTACATATGCACAATTTTAA [XGTACX_site6802]
The “gcPBM binding intensity (ln)” value of the first is higher: 9.56 for the first, 7.4 for the second.

Going from “AATATTACAATTTGGTGTACAGGTGCACATGCCTCA [XGTACX_site1730]” to “ATTATTTTGTTTATTACATGCAGGTGTATATTACAG [TGCATGCA_site723]”, the “gcPBM binding intensity (ln)” value falls from 11.5 to 7.2.

First: ATATATTCCATAAAGGTGCTGTTAACGTGTCAACGT [GTGCAC_site9402]
Second: AACATATTGGATTTAGTGCACATATATATCATAATA
The “gcPBM binding intensity (ln)” value of the first is lower: 7.84 for the first, 10.3 for the second.

First: AAAAAAAAAAAAAGTGCACACTTTTAATATAAATAT [CACACA_site3314]
Second: TTATACAGGACAATAGTGCACATAAATATATGTATA
The “gcPBM binding intensity (ln)” value of the first is higher: 10.8 for the first, 10.6 for the second.

Compared with “ATATATATATATAGTGCACACATATAAAATATATAT [CACACA_site8884]”, “AAAAATAAATATATATGTACACATATGTATACAATA [XGTACX_site4692]” is lower in “gcPBM binding intensity (ln)” value: 10.1 for the first, 7.03 for the second.

First: ATATATCATATTATAGTGCATTTATAATAATATTAT
Second: AGTGCATAATATTTATGTACGTATCACATATATTTT [XGTACX_site5166]
The “gcPBM binding intensity (ln)” value of the first is higher: 9.33 for the first, 9.05 for the second.

First: AATACAATAAAATAGTGTACATATATATTATGTATA [XGTACX_site8258]
Second: ATATATATATAGTGCACACATATAAAATATATATAA [CACACA_site2745]
The “gcPBM binding intensity (ln)” value of the first is lower: 6.93 for the first, 10.3 for the second.

First: ATATAAATATAGTGTGCACACACATAATATATATAT [CACACA_site8713]
Second: TTTATATTTTTTTTTGCACACTTTAAAAAAATATAT [CACACA_site1146]
The “gcPBM binding intensity (ln)” value of the first is higher: 8.66 for the first, 7.4 for the second.

With “TATAATAAAATTTTTACACACTTTAAAAAAAAAAAA [CACACA_site524]” the “gcPBM binding intensity (ln)” value was 6.88.
